This is an account of results in PubChem BioAssay (Tox21).

A short description of experiment [1]: qHTS assay to identify small molecule antagonists of the TGF-beta/Smad signaling pathway - cell viability counter screen (AID 1346824). Also: nearly all actives have a fitted effect of over 50% in size. The method, boiled down:
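SBE-bla HEK 293T cells were plated overnight at 37 C, then given compounds in DMSO plus TGF-beta1 (added as 0.25 ng/mL solution) for 5 hr. After the bla read, CellTiter-Glo was added to the same wells and luminescence read after 30 min at room temperature.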

Experiment [2] in a line: qHTS assay to identify small molecule agonists of the TGF-beta/Smad signaling pathway - cell viability counter screen (AID 1346829). Also: nearly all actives have a fitted effect of over 45% in size. Also: potency is read from the fitted curve at half-maximal effect. As to activity change, negative = cytotoxicity: top concentration of the series differs between compounds. The method, boiled down: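 Cytotoxicity counter screen: CellTiter-Glo luminescence (30 min, room temperature) measured in the SBE-bla HEK 293T reporter wells after 5 hr compound treatment at 37 C and the 2 hr substrate step.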
The nature of experiment [3]: qHTS assay to identify small molecule agonists of the TGF-beta/Smad signaling pathway (AID 1346859; active = well fitted activation curve with a large enough effect in the signal ratio in the repeat runs, not every such curve was filed as active; the % refers to the signal ratio; also: series mostly up to about 77 µM). In outline:
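Each well held 4,000 SBE-bla HEK 293T cells incubated overnight before compound addition; 5 hr later the cleavable FRET substrate went on for 2 hr at room temperature, and fluorescence was read at two emissions.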

Experiment [4] is described as follows: Human pregnane X receptor (PXR) small molecule agonists, qHTS cell viability counter screen (AID 1346977). Also: nearly all actives have a fitted effect of over 50% in size. Also: potency is read from the fitted curve at half-maximal effect. The method, boiled down: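 Tox21 qHTS format; PXR-Luc HepG2, 2,000/well, charcoal-stripped FBS 5%. Cpd exposure 24hr. Read: CellTiter-Fluor fluorescence, multiplexed with luciferase.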
In general terms: In qHTS, concentration-response curves come from the screen itself.

Experiment [5] in a line: Caspase-3/7 induction in CHO-K1 cells by small molecules, qHTS cell viability counter screen (AID 1346979). Also: nearly all actives have a fitted effect of over 35% in size. Also: potency is read from the fitted curve at half-maximal effect. In outline:
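CellTiter-Fluor viability check, qHTS format: wild-type CHO-K1, 16hr compound treatment, 1hr reagent incubation, fluorescence read.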

Experiment [6] is described as follows: Caspase-3/7 induction in CHO-K1 cells by small molecules, qHTS assay (AID 1346980). Also: nearly all actives have a fitted effect of over 15% in size. In outline: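 Wild-type cells were seeded at 1,500 per well and settled 5 hr at 37 C, 5% CO2, then exposed to DMSO-dissolved compounds for 17 hr. Caspase-Glo 3/7 reagent was added, and luminescence was read after 30min at room temperature.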
Experiment [7] in a line: Caspase-3/7 induction in HepG2 cells by small molecules, qHTS cell viability counter screen (AID 1346981). Also: nearly all actives have a fitted effect of over 30% in size. Also: potency is read from the fitted curve at half-maximal effect. As to activity change, negative = cytotoxicity: series mostly up to about 92 µM. The method, boiled down:
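Wild-type HepG2 cells (2,000/well) were allowed to settle for 5 hr at 37 C, 5% CO2, then dosed with compounds in DMSO by pin transfer. After 16 hr at 37 C, CellTiter-Fluor was added and fluorescence read 1 hr later.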

The target in experiment [8] is Thyrotropin-releasing hormone receptor (Homo sapiens) (UniProt P34981). Briefly: qHTS assay to identify small molecule antagonists of the thyrotropin-releasing hormone receptor (TRHR) signaling pathway (AID 1346877; active = well fitted inhibition curve with a large enough effect in the repeat runs, not every such curve was filed as active; also: series mostly up to about 51 µM). In outline: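 TRHR-expressing HEK293 cells were seeded, cultured 18 h at 37 °C, then loaded with calcium dye for 2 h. Compounds were pre-incubated 5 min at room temperature before 1 nM TRH (final) was added, and kinetic fluorescence was recorded for 3 min.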
Thyrotropin-releasing hormone receptor (Homo sapiens), sequence (P34981 whole entry, looked up): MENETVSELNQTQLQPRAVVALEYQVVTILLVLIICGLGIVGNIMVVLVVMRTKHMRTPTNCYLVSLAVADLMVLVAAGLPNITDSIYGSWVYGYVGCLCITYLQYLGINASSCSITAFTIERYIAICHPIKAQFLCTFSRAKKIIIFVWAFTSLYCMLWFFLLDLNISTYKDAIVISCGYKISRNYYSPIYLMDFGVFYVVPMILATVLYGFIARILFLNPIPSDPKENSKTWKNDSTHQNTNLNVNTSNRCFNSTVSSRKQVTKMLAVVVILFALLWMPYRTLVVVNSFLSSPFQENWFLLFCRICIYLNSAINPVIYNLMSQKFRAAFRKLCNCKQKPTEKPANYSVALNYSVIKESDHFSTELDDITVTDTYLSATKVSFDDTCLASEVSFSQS

Experiment [9] is described as follows: Caspase-3/7 induction in HepG2 cells by small molecules, qHTS assay (AID 1346978). Also: nearly all actives have a fitted effect of over 15% in size. Also: potency is read from the fitted curve at half-maximal effect. The method, boiled down: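 Wild-type HepG2 cells (2,000/well) were settled 5 h at 37 C, 5% CO2, then exposed to compounds in DMSO for 17 h. Caspase-3/7 activity was read by luminescence 30 min after adding Caspase-Glo 3/7 reagent at room temperature.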
The target of experiment [10] is Thyrotropin-releasing hormone receptor (Homo sapiens) (UniProt P34981). Briefly: qHTS assay to identify small molecule agonists of the thyrotropin-releasing hormone receptor (TRHR) signaling pathway (AID 1346891; calls by dose curve; also: series mostly up to about 58 µM). In outline:
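Screening of agonists relied on calcium signalling in HEK293 cells expressing human TRHR: dye loading 2 h at 37 °C preceded compound addition and a 3-min fluorescence time course.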

Several values for one entry are separate records, joined by “and”; a condition that tells them apart may be missing. Equal entries are not always repeated. Records with an inconclusive call do not appear. The source holds several records for some structures; these can differ, active in one and inactive in another. Activity calls are given as the source filed them. Unless noted, calls follow the shape of the dose curve; as a rule, active = well fitted curve in the direction sought with a large enough effect in the repeat runs; inconclusive = weak or mixed curves; inactive = no such curve, though single readings can be large; an effect the other way counts as inactive or inconclusive.
% is scaled to controls: 0 for no effect and ±100 for the full control effect.

As for `Cc1ccc2oc(=O)ccc2c1`, the Potency entry in [1], in experiment [2], in [4], in experiment [5] and in experiment [7] was “inactive” in each case. Also, the call in experiment [3] and in experiment [6] was inactive.
On to `COc1ccc(Cl)cc1C(=O)NCCc1ccc(S(=O)(=O)NC(=O)NC2CCCCC2)cc1`, for which the Potency result in experiment [1], in experiment [2], in experiment [8], in [4], in experiment [9] and in [5] was “inactive” in each case. Moreover, the Potency entry in experiment [7] was “inactive”. In experiment [6], the compound was called inactive.
For `c1ccc2scnc2c1`, the Potency result in experiment [1], in experiment [2], in [9], in experiment [5] and in experiment [7] was “inactive” in each case. Further, the compound was classed as inactive in experiment [3] and in experiment [6].
Regarding `Cc1cccc(O)c1`, the Potency result in experiment [1], in experiment [2], in [4], in experiment [5] and in [7] was “inactive” throughout. Moreover, the result in experiment [3] and in experiment [6] was inactive.
Regarding `CCCCCCCCCCCCCCCO`, the Potency in experiment [2] is 24.8 µM (active) and inactive. The compound was classed as inactive in experiment [3] and in [6]. The Potency result in [4], in experiment [9] and in experiment [7] was “inactive” throughout.
Turning to `CN(C)CCC(c1ccccc1)c1ccccn1` (configuration not stated), the Potency entry in experiment [1], in experiment [2], in experiment [9], in [5] and in [7] was “inactive” throughout. The compound was called inactive in experiment [3] and in experiment [6].
`N[C@@H](Cc1cc(I)c(Oc2cc(I)c(O)c(I)c2)c(I)c1)C(=O)O`: the Potency result in experiment [1], in experiment [2], in experiment [4], in experiment [5] and in experiment [7] was “inactive” in each case. Besides, the compound was called inactive in experiment [3] and in experiment [6].
Turning to `CC(C)CC(=O)CC(C)C`, the Potency entry in [1], in experiment [2], in experiment [4], in [5] and in experiment [7] was “inactive” in each case. The compound was called inactive in experiment [3] and in experiment [6].
With `CC(=O)Nc1cccc(O)c1`, the Potency entry in [1], in experiment [2], in [4], in experiment [5] and in experiment [7] was “inactive” in each case. For the same compound, the result in [3] and in experiment [6] was inactive.
Turning to `NNc1nncc2ccccc12`, the Potency entry in [1], in [2] and in [7] was “inactive” each time. In addition, the outcome in [3] and in experiment [6] was inactive.
On to `O=C(O)CC(C(=O)O)C(CC(=O)O)C(=O)O` (configuration not stated), for which the Potency entry in experiment [1], in experiment [2], in [9] and in [7] was “inactive” in each case. For the same compound, the compound was called inactive in experiment [3] and in experiment [6].
Consider `O=P(OC(CCl)CCl)(OC(CCl)CCl)OC(CCl)CCl`, for which the Potency result in [1], in experiment [2] and in experiment [9] was “inactive” throughout. For the same compound, the compound was classed as inactive in experiment [3] and in experiment [6]. Besides, the Potency in experiment [4] was 39.8 µM (active) and inactive; in experiment [7], 30.5 µM (active).
In the case of `O=C(O)CCCCCCCCCCC(=O)O`, the Potency entry in [1], in experiment [2], in experiment [4], in experiment [9] and in [7] was “inactive” throughout. The outcome in [3] and in experiment [6] was inactive.
In the case of `C[C@H]1C[C@H]2[C@@H]3CCC4=CC(=O)C=C[C@]4(C)[C@@]3(F)[C@@H](O)C[C@]2(C)[C@@]1(O)C(=O)CO`, the Potency result in experiment [1], in experiment [2], in experiment [5] and in [7] was “inactive” in each case. Also, the compound was called inactive in experiment [3] and in experiment [6].
On to `ON=C1CCCCC1`, for which the Potency entry in experiment [1], in experiment [2], in experiment [9] and in experiment [7] was “inactive” in each case. The outcome in experiment [3] and in experiment [6] was inactive.
In the case of `O=S1(=O)CC=CC1`, the Potency result in [1], in experiment [2] and in experiment [7] was “inactive” each time. Moreover, the outcome in experiment [3] and in [6] was inactive. Moreover, the Potency in experiment [9] is 59 µM (active) and inactive.
Consider `O=C(O)CCCC[C@@H]1SC[C@@H]2NC(=O)N[C@@H]21`, for which the Potency result in [1], in experiment [2], in [4], in experiment [5] and in experiment [7] was “inactive” each time. The compound was classed as inactive in [3] and in experiment [6].
Regarding `O=C(O)c1cc(=O)c2c(OCC(O)COc3cccc4oc(C(=O)O)cc(=O)c34)cccc2o1`, the Potency result in [1], in [2], in [9], in experiment [5] and in [7] was “inactive” each time. Moreover, the compound was called inactive in [3] and in experiment [6].
Turning to `CCc1ccc(CCOc2ccc(CC3SC(=O)NC3=O)cc2)nc1` (configuration not stated), the Potency entry in experiment [1], in experiment [2], in experiment [4], in experiment [9] and in experiment [7] was “inactive” in each case. The compound was called inactive in experiment [10] and in experiment [6].
Consider `CCCCCCCCCC`, for which the Potency result in [1], in experiment [2], in [4], in experiment [5] and in experiment [7] was “inactive” each time. Moreover, the compound was called inactive in experiment [3] and in experiment [6].
Regarding `CCCCCCCCCCCCc1ccccc1`, the Potency result in [1], in [2], in [4], in [9] and in experiment [7] was “inactive” in each case. Further, the compound was classed as inactive in [3] and in experiment [6].
For `CCCCCCOCCO`, the Potency entry in experiment [1], in experiment [2], in [4], in [5] and in experiment [7] was “inactive” in each case. For the same compound, the outcome in experiment [3] and in experiment [6] was inactive.
With `CC(=O)CC(=O)Nc1ccccc1`, the Potency result in experiment [1], in experiment [2], in [4], in experiment [5] and in experiment [7] was “inactive” throughout. In addition, the outcome in experiment [3] and in experiment [6] was inactive.
For the compound `COc1ccc(Nc2ccccc2)c(C)c1`, the Potency result in experiment [1], in experiment [2], in experiment [4], in experiment [5] and in experiment [7] was “inactive” each time. Further, the compound was called inactive in [3] and in [6].
With `CCCCCCCCCCCCOCCO`, the Potency result in experiment [1], in [2], in experiment [9] and in [7] was “inactive” throughout. For the same compound, the result in experiment [3] and in experiment [6] was inactive.
For the compound `C#C[C@]1(O)CC[C@H]2[C@@H]3CCC4=CC(=O)CC[C@@H]4[C@H]3CC[C@@]21C`, the Potency entry in experiment [1], in experiment [2], in [4], in [9] and in experiment [7] was “inactive” in each case. The outcome in experiment [3] and in [6] was inactive.
`Nc1cc([N+](=O)[O-])ccc1O`: the Potency result in experiment [1], in experiment [2] and in [9] was “inactive” each time. In addition, the compound was called inactive in experiment [3] and in experiment [6]. Besides, the Potency in [5] is 54.5 µM (active) and 60.8 µM (active); in [7], 48.6 µM (active) and 68.2 µM (active).
For the compound `Cc1cnc(C(=O)NCCc2ccc(S(=O)(=O)NC(=O)NC3CCCCC3)cc2)cn1`, the Potency entry in experiment [1], in experiment [2], in experiment [4], in [5] and in experiment [7] was “inactive” each time. Moreover, the outcome in experiment [3] and in [6] was inactive.
In the case of `CN(C)CCC(c1ccc(Cl)cc1)c1ccccn1` (configuration not stated), the Potency entry in [1], in experiment [2], in [9] and in [7] was “inactive” throughout. In addition, the compound was called inactive in [3] and in [6].
Regarding `CC(O)COCC(C)O` (configuration not stated), the Potency result in experiment [1], in experiment [2], in experiment [4], in experiment [5] and in experiment [7] was “inactive” each time. In addition, the call in [3] and in experiment [6] was inactive.
As for `CN(C)CCOCCN(C)C`, the Potency result in experiment [1], in experiment [2], in [9] and in experiment [7] was “inactive” in each case. The outcome in experiment [3] and in [6] was inactive.
In the case of `O=C(O)[C@H](O)[C@@H](O)[C@H](O)[C@H](O)CO`, the Potency entry in experiment [1], in [2], in experiment [9], in experiment [5] and in experiment [7] was “inactive” in each case. In addition, the outcome in experiment [3] and in [6] was inactive.
In the case of `CCN(CC)CCCC(C)Nc1ccnc2cc(Cl)ccc12` (configuration not stated), the activity change, negative = cytotoxicity in experiment [2] is -0.0742% [at 6.97 µM] (inactive) and -3.92% [at 15.8 µM] (inactive); in experiment [4], -20.8% [at 8.39 µM] (inactive); in experiment [5], -0.939% [at 8.39 µM] (inactive) and -3.64% [at 19 µM] (inactive); in experiment [7], -14.1% [at 8.39 µM] (inactive) and -16.1% [at 19 µM] (inactive). For the same compound, the activation in experiment [3] is 1.95% [at 6.97 µM] (inactive) and -1.03% [at 15.8 µM] (inactive). In addition, the Potency in experiment [4] is 13 µM (active). Besides, in experiment [6], the caspase-3/7 activation is 0.759% [at 8.39 µM] (inactive) and -0.715% [at 19 µM] (inactive).
